Laboratory results reported in PubChem BioAssay (NCATS).
Records with an inconclusive call do not appear. Active and inactive are the calls of the source. The call rests on the fitted dose curve; in most records, active means well fitted inhibition curve with a large enough effect; inconclusive means small, poorly fitted or top-dose-only effect; inactive means flat fitted curve, though single readings scatter. Peptide text beside a SMILES is read from it.

How the values were obtained:
Assay in all cases: qHTS profiling for inhibitors of Plasmodium falciparum proliferation (AID 504749); further: nearly all actives have a fitted effect of over 60% in size
Settings in all cases: P. falciparum in erythrocytes, SYBR Green DNA, 72 h; series mostly up to 12.8 µM
[1] = tested on: AS120
Method in brief: (§1)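 Each compound contacts P. falciparum-infected red blood cells for 72 h at 37 C; lysis buffer (Tris, EDTA, saponin, Triton X, SYBR Green I) is added and fluorescence measured next morning; values normalized to controls.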

[2] = tested on: CP185
Method in brief: as §1

[3] = tested on: CP194
Method in brief: as §1

[4] = tested on: CP238
Method in brief: as §1

[5] = tested on: CP256
Method in brief: as §1

[6] = tested on: CP266
Method in brief: as §1

[7] = tested on: CP269
Method in brief: as §1

[8] = tested on: CP286
Method in brief: as §1

[9] = tested on: CP291
Method in brief: as §1

[10] = tested on: CP297
Method in brief: as §1

[11] = tested on: CP325
Method in brief: as §1

[12] = tested on: DIV30
Method in brief: as §1

[13] = tested on: ECU
Method in brief: as §1

[14] = tested on: FAB9
Method in brief: as §1

[15] = tested on: N140
Method in brief: as §1

[16] = tested on: PC15
Method in brief: as §1

[17] = tested on: PC26
Method in brief: as §1

[18] = tested on: SC27B
Method in brief: as §1

[19] = tested on: TAB109
Method in brief: as §1

[20] = tested on: TAB165
Method in brief: as §1

Measured: Potency

CC[C@@]12CCCN3CCc4c(n(c5ccccc45)[C@](O)(C(=O)OC)C1)C32 (some centres undefined)
inactive: all assays above

CC1(C)OC2CO[C@]3(COS(N)(=O)=O)OC(C)(C)OC3C2O1 (some centres undefined)
inactive: all assays above

CC(=O)N[C@H](CC(C)C)C(=O)O
inactive: all assays above

NCC1CCC(N)C(O[C@@H]2C(O)[C@H](O[C@H]3OC(CO)C(O)C(N)C3O)[C@@H](N)C[C@H]2N)O1 (some centres undefined)
inactive: all assays above

CC(C)=CCC[C@](C)(O)C1CC=C(C)CC1 (some centres undefined)
not listed: [6]
inactive: all other assays above

CCCC(=O)O[C@]1(C(=O)CO)CCC2[C@@H]3CCC4=CC(=O)CC[C@]4(C)C3C(O)C[C@]21C (some centres undefined)
inactive: all assays above

CC1CCC(C(C)C)C(=O)C1 (centres undefined)
inactive: all assays above

COC(=O)C(Cc1ccccc1)NC(=O)C(N)CC(=O)O (stereo not drawn) (H-Asp-Phe-OMe; configuration not given here)
inactive: all assays above

C[C@]12C=CC(=O)C=C1CCC1C2C(O)C[C@]2(C)C1CC[C@]2(O)C(=O)CO (some centres undefined)
inactive: all assays above

COC(=O)N/N=C/C1=C[N+](=O)c2ccccc2[N+]1=O
inactive: all assays above

CC(=O)OC1CCC2C3CCc4cc(O)ccc4C3CCC12C (centres undefined)
inactive: all assays above
